We go through four molecules from PubChem BioAssay (EPA / NIEHS).

The structures appear in SMILES notation. Calls of active or inactive are those of the source. Rule for the calls: active = hit-call score of the fitted dose curve at least 0.9, where 1 is the maximum; inactive = score below 0.9.

Holding throughout (details): mRNA level, 48 h; actives raise or lower the signal
Read-out in test [1]: Insulin-like growth factor-binding protein 1 (IGFBP1), IGFBP1 (gene 3484)
As to the kind of experiment: LTEA_HepaRG_IGFBP1: Life Technologies and Expression Analysis (LTEA) Assay for Insulin-like growth factor-binding protein 1 (IGFBP1) using HepaRG (AID 2283508). The gist of the method:
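Differentiated human HepaRG cells in serum-free induction medium were exposed in duplicate for 48 h to eight concentrations, top 100 uM with half-log dilutions, in 0.5% DMSO. Transcript levels came from qRT-PCR normalised to ACTB, GAPDH and POLR2A, fitted bidirectionally against DMSO.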

Read-out in test [2]: Interleukin 6 (IL6), IL6 (gene 3569)
Nature of the test: LTEA_HepaRG_IL6: Life Technologies and Expression Analysis (LTEA) Assay for Interleukin 6 (IL6) using HepaRG (AID 2283509). The gist of the method:
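HepaRG cells exposed in duplicate for 48 h to eight half-log concentrations, top 100 uM, in 0.5% DMSO serum-free induction medium. mRNA measured by qRT-PCR, normalized to ACTB, GAPDH and POLR2A. Bidirectional fit versus DMSO.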

Read-out in test [3]: Interleukin 6 Receptor (IL6R), IL6R (gene 3570)
Nature of the test: LTEA_HepaRG_IL6R: Life Technologies and Expression Analysis (LTEA) Assay for Interleukin 6 Receptor (IL6R) using HepaRG (AID 2283510). The gist of the method:
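Concentration-response in human liver HepaRG cells: eight concentrations from 100 uM downward by half-logs, 48 h exposure, 0.5% DMSO vehicle. IL6R mRNA change measured by qRT-PCR and fitted in both directions relative to vehicle.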

Read-out in test [4]: Potassium channel subfamily K member 1 (KCNK1), KCNK1 (gene 3775)
Nature of the test: LTEA_HepaRG_KCNK1: Life Technologies and Expression Analysis (LTEA) Assay for Potassium channel subfamily K member 1 (KCNK1) using HepaRG (AID 2283511). The gist of the method:
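Differentiated HepaRG cells, 48 h exposure in serum-free induction medium with 0.5% DMSO; 8 concentrations, half-log from 100 uM, duplicate. KCNK1 mRNA by qRT-PCR, normalized to ACTB, GAPDH, POLR2A; bidirectional fit vs DMSO.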

Read-out in test [5]: Keratin 19 (KRT19), KRT19 (gene 3880)
Nature of the test: LTEA_HepaRG_KRT19: Life Technologies and Expression Analysis (LTEA) Assay for Keratin 19 (KRT19) using HepaRG (AID 2283512). The essentials:
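Differentiated human HepaRG cells, plated 48 h, were exposed in duplicate for 48 h in serum-free induction medium to eight half-log concentrations up to 100 uM in 0.5% DMSO. KRT19 mRNA was quantified by qRT-PCR, normalized to ACTB, GAPDH and POLR2A, and fitted bidirectionally versus DMSO.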

Read-out in test [6]: JUN Transcription Factor, JUN (gene 3725)
Nature of the test: LTEA_HepaRG_JUN: Life Technologies and Expression Analysis (LTEA) Assay for JUN Transcription Factor using HepaRG (AID 2283513). The essentials:
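Human HepaRG liver cells receive test chemicals in 0.5% DMSO for 48 h across an eight-point range topping at 100 uM. Expression changes in JUN are scored in both directions against the DMSO vehicle.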

Read-out in test [7]: Lipase C (LIPC), LIPC (gene 3990)
Nature of the test: LTEA_HepaRG_LIPC: Life Technologies and Expression Analysis (LTEA) Assay for Lipase C (LIPC) using HepaRG (AID 2283514). The gist of the method:
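HepaRG cells, 48 h after plating, treated in duplicate for 48 h in serum-free induction medium over 8 half-log concentrations from 100 uM, 0.5% DMSO. LIPC mRNA by TaqMan qRT-PCR normalized to ACTB/GAPDH/POLR2A; bidirectional fit versus DMSO.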

Read-out in test [8]: Lipoprotein lipase (LPL), LPL (gene 4023)
As to the kind of experiment: LTEA_HepaRG_LPL: Life Technologies and Expression Analysis (LTEA) Assay for Lipoprotein lipase (LPL) using HepaRG (AID 2283515). The essentials: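 Differentiated HepaRG cells, plated 48 h, then exposed 48 h in serum-free induction medium to 8 concentrations (top 100 uM, half-log steps) in 0.5% DMSO, duplicate. LPL mRNA measured by qRT-PCR, normalized to ACTB, GAPDH and POLR2A.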

Read-out in test [9]: MicroRNA 122 (MIR122), gene 406906
Nature of the test: LTEA_HepaRG_MIR122: Life Technologies and Expression Analysis (LTEA) Assay for MicroRNA 122 (MIR122) using HepaRG (AID 2283516). Note: the transcript read is the microRNA miR-122. The essentials: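 HepaRG, 48 h exposure, 8-pt half-log from 100 uM, 0.5% DMSO; TaqMan qRT-PCR; bidirectional fit vs DMSO.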

Read-out in test [10]: matrix metalloproteinase-10 (MMP10), MMP10 (gene 4319)
Nature of the test: LTEA_HepaRG_MMP10: Life Technologies and Expression Analysis (LTEA) Assay for matrix metalloproteinase-10 (MMP10) using HepaRG (AID 2283517). The gist of the method:
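Differentiated HepaRG cells in serum-free induction medium exposed 48 h in duplicate to 8-point half-log series up to 100 uM in 0.5% DMSO. mRNA quantified by qRT-PCR, normalised to ACTB, GAPDH, POLR2A; bidirectional fit versus DMSO.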

Read-out in a further test: MYC, MYC (gene 4609)
Nature of the test: LTEA_HepaRG_MYC: Life Technologies and Expression Analysis (LTEA) Assay for MYC using HepaRG (AID 2283518). The gist of the method: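 Differentiated human HepaRG cells, plated 48 h then switched to serum-free induction medium, were exposed in duplicate for 48 h to 8-point half-log series up to 100 uM in 0.5% DMSO. MYC mRNA measured by qRT-PCR, normalized to ACTB/GAPDH/POLR2A.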

Read-out in test [11]: matrix metalloproteinase-3 (MMP3), MMP3 (gene 4314)
Nature of the test: LTEA_HepaRG_MMP3: Life Technologies and Expression Analysis (LTEA) Assay for matrix metalloproteinase-3 (MMP3) using HepaRG (AID 2283519). The gist of the method: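 HepaRG cells (~100,000/well) in serum-free induction medium were dosed in duplicate for 48 h with an 8-point half-log series from 100 uM, 0.5% DMSO. MMP3 mRNA was quantified by Fluidigm TaqMan qRT-PCR, normalized to three housekeeping genes.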

Read-out in test [12]: Paternally Expressed 10 (PEG10), PEG10 (gene 23089)
As to the kind of experiment: LTEA_HepaRG_PEG10: Life Technologies and Expression Analysis (LTEA) Assay for Paternally Expressed 10 (PEG10) using HepaRG (AID 2283520).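 For AC50: PEG10 transcript by qRT-PCR normalised to ACTB GAPDH and POLR2A.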 The gist of the method:
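Chemicals tested on HepaRG cells for 48 h, highest concentration 100 uM. PEG10 expression assessed by qRT-PCR relative to DMSO control.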

Read-out in test [13]: Protein phosphatase 2A (PPP2R4), PTPA (gene 5524)
As to the kind of experiment: LTEA_HepaRG_PPP2R4: Life Technologies and Expression Analysis (LTEA) Assay for Protein phosphatase 2A (PPP2R4) using HepaRG (AID 2283522). The gist of the method:
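Gene-expression endpoint in HepaRG hepatic cells: 48 h treatment across eight half-log concentrations up to 100 uM in 0.5% DMSO. PPP2R4 mRNA by qRT-PCR, normalized to three endogenous control genes.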

Read-out in test [14]: Phosphatase and tensin (PTEN), PTEN (gene 5728)
As to the kind of experiment: LTEA_HepaRG_PTEN: Life Technologies and Expression Analysis (LTEA) Assay for Phosphatase and tensin (PTEN) using HepaRG (AID 2283523). The gist of the method:
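HepaRG cells, 48 h after plating, exposed in duplicate for 48 h in serum-free induction medium to 8 half-log concentrations up to 100 uM (0.5% DMSO). PTEN mRNA by qRT-PCR, normalized to ACTB, GAPDH, POLR2A; bidirectional fit versus DMSO.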

Read-out in test [15]: solute carrier (SLC22A1), SLC22A1 (gene 6580)
Nature of the test: LTEA_HepaRG_SLC22A1: Life Technologies and Expression Analysis (LTEA) Assay for solute carrier (SLC22A1) using HepaRG (AID 2283524). The essentials: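 Differentiated human HepaRG cells in serum-free induction medium, exposed 48 h in duplicate to 8-point half-log series from 100 µM top in 0.5% DMSO. SLC22A1 mRNA by TaqMan qRT-PCR normalized to ACTB, GAPDH, POLR2A; bidirectional fit versus DMSO.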

Read-out in test [16]: Pyruvate Dehydrogenase Kinase 4 (PDK4), PDK4 (gene 5166)
Nature of the test: LTEA_HepaRG_PDK4: Life Technologies and Expression Analysis (LTEA) Assay for Pyruvate Dehydrogenase Kinase 4 (PDK4) using HepaRG (AID 2283525). The gist of the method: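 HepaRG cells plated 48 h, then switched to serum-free induction medium and exposed in duplicate for 48 h to 8 half-log concentrations from 100 uM in 0.5% DMSO. PDK4 mRNA measured by qRT-PCR, normalized to ACTB, GAPDH and POLR2A; bidirectional fit versus DMSO.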

Read-out in test [17]: NAD(P)H dehydrogenase [quinone] 1 (NQO1), NQO1 (gene 1728)
Nature of the test: LTEA_HepaRG_NQO1: Life Technologies and Expression Analysis (LTEA) Assay for NAD(P)H dehydrogenase [quinone] 1 (NQO1) using HepaRG (AID 2283526). The essentials:
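Human HepaRG hepatic cells received chemicals for 48 h in serum-free induction medium with 0.5% DMSO, up to 100 uM. Expression was assessed by TaqMan qRT-PCR against housekeeping controls and fitted bidirectionally against DMSO.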

Read-out in test [18]: Nuclear factor NF-kappa-B p105 subunit (Homo sapiens) (UniProt P19838)
Nature of the test: LTEA_HepaRG_NFKB1: Life Technologies and Expression Analysis (LTEA) Assay for Nuclear Factor Kappa B Subunit 1 (NFKB1) using HepaRG (AID 2283521).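 Note: TaqMan qRT-PCR transcript normalised to ACTB GAPDH and POLR2A housekeeping genes.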 The essentials: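 Differentiated human HepaRG cells were exposed for 48 h in serum-free induction medium to eight concentrations (top 100 uM, half-log steps, 0.5% DMSO), in duplicate. NFKB1 mRNA was measured by TaqMan qRT-PCR, normalized to ACTB/GAPDH/POLR2A, and fitted bidirectionally against DMSO.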

Nuclear factor NF-kappa-B p105 subunit (Homo sapiens), sequence (P19838 whole entry, looked up): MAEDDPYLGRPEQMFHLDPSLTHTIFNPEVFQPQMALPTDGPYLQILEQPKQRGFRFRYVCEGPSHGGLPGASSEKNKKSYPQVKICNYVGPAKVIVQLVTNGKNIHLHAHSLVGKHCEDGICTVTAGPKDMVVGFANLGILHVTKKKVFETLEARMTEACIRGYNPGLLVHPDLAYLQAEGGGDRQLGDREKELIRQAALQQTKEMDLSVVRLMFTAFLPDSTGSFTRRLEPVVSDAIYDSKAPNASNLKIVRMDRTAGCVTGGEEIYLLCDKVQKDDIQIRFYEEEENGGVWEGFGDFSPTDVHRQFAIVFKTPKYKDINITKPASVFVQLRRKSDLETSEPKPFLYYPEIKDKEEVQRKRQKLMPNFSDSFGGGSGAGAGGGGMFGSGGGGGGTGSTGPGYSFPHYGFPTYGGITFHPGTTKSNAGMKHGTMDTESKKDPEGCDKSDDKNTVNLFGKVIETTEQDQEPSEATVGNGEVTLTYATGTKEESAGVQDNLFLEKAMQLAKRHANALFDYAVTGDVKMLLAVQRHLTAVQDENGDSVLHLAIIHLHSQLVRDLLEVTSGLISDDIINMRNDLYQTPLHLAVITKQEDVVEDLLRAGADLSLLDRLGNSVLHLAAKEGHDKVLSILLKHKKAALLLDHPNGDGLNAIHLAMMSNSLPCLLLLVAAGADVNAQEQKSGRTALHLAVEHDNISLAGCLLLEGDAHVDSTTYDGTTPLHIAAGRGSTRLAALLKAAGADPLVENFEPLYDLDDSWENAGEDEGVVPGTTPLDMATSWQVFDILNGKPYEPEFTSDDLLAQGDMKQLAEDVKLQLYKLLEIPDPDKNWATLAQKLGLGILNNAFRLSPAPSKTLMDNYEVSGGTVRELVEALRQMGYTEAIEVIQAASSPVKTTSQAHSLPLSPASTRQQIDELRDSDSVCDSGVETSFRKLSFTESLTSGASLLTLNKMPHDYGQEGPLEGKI

`CCOCCOC(C)=O`: the result in [1], in test [2], in test [3], in test [4], in test [5] and in test [6] was inactive. The outcome in [7] is “inactive”; in [8], “inactive”; in test [9], “inactive”; in test [10], “inactive”; with MYC, MYC (gene 4609) it was “inactive”; in [11] it was “inactive”. The outcome in test [12], in test [13], in test [14], in [15], in test [16] and in test [17] was inactive.

Broadly, the AC50 is the concentration giving half of the maximal activity seen. With `O=C(NC(=O)c1cc(F)c(F)cc1Cl)Nc1cc(F)ccc1N1CCC(C(=O)O)CC1`, the outcome in test [1], in [2], in test [3], in [4], in [5] and in [6] was inactive. The outcome is “inactive” in test [7]; “inactive” in [8]; “inactive” in [9]; “inactive” in [10]; “inactive” with MYC, MYC (gene 4609); “inactive” in test [11]. The result in test [13], in test [14], in test [15], in test [16] and in [17] was inactive. The half-maximal activity concentration (AC50) in test [12] was 25 µM (active).

Turning to `CC#Cc1cc(C)nc(Nc2ccccc2)n1`, the concentration at half-maximal activity (AC50) was 21.9 µM (active) in test [1]; 23.6 µM (active) in [2]; 22.8 µM (active) in test [5]; 15.3 µM (active) in test [7]; 3.75 µM (active) in [8]; 21.7 µM (active) in test [9]. For the same molecule, the concentration at half-maximal activity (AC50) with MYC, MYC (gene 4609) is 28.4 µM (active); in test [12] it was 13.1 µM (active); in [15], 26.4 µM (active); in test [16], 19.2 µM (active). The call in test [3], in test [4], in test [6], in test [10], in test [18] and in test [13] was inactive. The molecule was classed as inactive in test [14] and in test [17].

As for `O=C(O)C(F)(F)C(F)(F)C(F)(F)C(F)(F)C(F)(F)F`, the molecule was classed as inactive in test [1], in [2], in test [3], in test [4], in test [5] and in [6]. In addition, the outcome was “inactive” in test [7]; “inactive” in [8]; “inactive” in test [9]; “inactive” in test [10]; “inactive” with MYC, MYC (gene 4609); “inactive” in [11]. Also, the molecule was called inactive in test [12], in test [13], in [14], in [15] and in test [17]. For the same molecule, in [16], the AC50 is 14.9 µM (active).
